CYP2C9 inhib – inhibitors of human CYP2C9. CYP2C9 Supersomes, luciferin-H conversion, luminescence. 96,000 compounds, 20% hits. inhibition, % at 5 µM;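 active = blocking of liver enzyme CYP2C9 beyond about 50% at 5 µM, limit read from the data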
CYP2C9 activ – increases human cytochrome P450 2C9 activity. P11712. recombinant CYP2C9, luciferin-H conversion, luminescence; active compounds read high; factor 1 = untreated enzyme, 0 = blocked. activation factor at 5 µM. 96,000 compounds, 1.4% hits. AID 1024;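 active = activation factor of 2 or more for CYP2C9 at a 5 µM dose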;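 also: 0 = sulfaphenazole-blocked wells and 1 = vehicle-only wells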
CYP2C19 inh – blocks human cytochrome P450 2C19. 96,000 compounds, 21% hits. inhibition, % at 5 µM. P33261. AID 778. CYP2C19 Supersomes, luciferin-H EGE luminescence, 30 min;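 active = CYP2C19 inhibition above a set limit at 5 µM in the primary screen, cut at about 50% in these data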;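 also: plate controls were negative control wells for no effect and 2.5 mM tranylcypromine positive control for full effect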
EphB4 ephrin blk – blocks human EphB4 binding to ephrin-B2. inhibition, % at 7 µM. EphB4 LBD / TNYL-RAW-Alexa532 peptide, fluorescence polarization. 97,000 compounds, 0.15% hits. P54760;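 active = inhibition above the screen-wide mean inhibition plus 3 SD, cut at about 15% in these data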;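 also: 0% = DMSO wells and 100% = excess unlabeled TNYL-RAW peptide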
CYP2C19 activ – increases human CYP2C19 enzyme activity | activation factor at 5 µM | recombinant CYP2C19, luciferin-H EGE luminescence; active compounds read high; 0 = fully inhibited enzyme, 1 = untreated enzyme | P33261 | AID 1025 | 96,000 tested, under 10 active;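 active = activation factor of at least 2 at 5 µM in the primary screen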;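 also: 0 = wells with 2.5 mM tranylcypromine and 1 = vehicle-only wells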
* = called active by the depositor; nt = no result given. Shown are actives, neighbours in structure and some others; about 27% of the full set was active somewhere.

SMILES	CYP2C9 inhib	CYP2C9 activ	CYP2C19 inh	EphB4 ephrin blk	CYP2C19 activ
CCOc1ccc(C2=NNC(c3cccs3)=Nc3ccc(OC)cc32)cc1	nt	nt	nt	2.1	nt
Cc1cccc(NC(=O)CSc2nnc(-c3ccc(S(=O)(=O)N4CCOCC4)cc3)n2C)c1	51.6*	0.5	99.4*	2.1	0
O=C(CCCOc1ccccc1)N1CCc2ccccc2C1	49.6	0.5	82.7*	1.7	0.2
O=C(Cn1cnc2ccccc2c1=O)NCCC(=O)Nc1ccc2c(c1)OCCO2	51.4*	0.5	14.1	-4.2	0.9
COc1ccccc1NC(=O)c1nn(-c2ccc(OC(F)(F)F)cc2)ccc1=O	-61.9	1.6	5.9	-3.5	0.9
CSc1oc(-c2ccco2)nc1S(=O)(=O)c1ccccc1	-192.7	2.9*	26.7	5.9	0.7
O=C(NCC(c1cccnc1)N1CCOCC1)c1cccc(Cl)c1 (stereo not given)	15.2	0.8	7.0	11.6	0.9
Cc1nc(CNS(=O)(=O)c2ccc3ccccc3c2)cs1	-101.2	2*	45.2	nt	0.5
COc1cc(/C=N/n2cnnc2)ccc1OCCOc1ccccc1	58.2*	0.4	81.9*	-3.9	0.2
N/C(=N\OC(=O)Oc1ccccc1)c1ccc(Br)cc1	6.7	0.9	2.1	0.1	1
COc1ccc(Cn2ccnc2)cc1Br	88.4*	0.1	92.5*	-1.7	0.1
COC(=O)Nc1sc2c(c1C(=O)NCc1ccco1)CCCC2	4.1	1	-5.2	3.9	1.1
Cc1sc2ncnc(N[C@@H](CCC(=O)O)C(=O)O)c2c1C	4.5	1	-8.4	11.2	1.1
CCOc1ccccc1NS(=O)(=O)c1cccs1	-160.7	2.6*	77.6*	-0.3	0.2
COC(=O)CSc1nc2c(c(-c3ccc(C)o3)c1C#N)CCCC2	-66.1	1.7	35.1	-0.2	0.6
CS(=O)(=O)N(CCc1ccccc1)CC(=O)N1CCN(Cc2ccccc2)CC1	nt	nt	nt	-0.6	nt
O=C(CSc1nc2ccccc2c(=O)n1CCC(=O)N1CCCCC1)NCc1ccccc1	nt	nt	nt	-3.2	nt
O=C(Nc1nc2c(Cl)cccc2s1)c1ccc(Br)o1	4.7	1	-10.2	-9.2	1.1
COc1cccc(-c2cc(C(=O)N3CCCCCC3)no2)c1	-12.6	1.1	44.7	-9.6	0.6
O=C(O)C1CC(=O)N(C2CCCCCC2)C1 (stereo not given)	-27.0	1.3	-17.6	nt	1.2
CC(C)NC(=O)CN(CCc1ccccc1)S(C)(=O)=O	10.8	0.9	82.4*	1.8	0.2
Cc1ccc(S(=O)(=O)Oc2ccc(C3C4=C(CCCC4=O)OC4=C3C(=O)CCC4)cc2)cc1	-2.3	1	0.8	2.2	1
CCCCCCC/C(C)=N/NC(=O)CC(=O)NCCc1ccccc1	64.9*	0.4	22.7	-4.0	0.8
O=C(/C(=C/c1ccc(Cl)cc1)c1nc2ccccc2[nH]1)c1ccccc1	14.9	0.9	11.3	1.8	0.9
CCCCCCC(=O)NC(Nc1ccc(S(N)(=O)=O)cc1)C(Cl)(Cl)Cl (stereo not given)	53.2*	0.5	10.0	-6.6	0.9
SMILES	CYP2C9 inhib	CYP2C9 activ	CYP2C19 inh	EphB4 ephrin blk	CYP2C19 activ
c1ccc(Cc2nn3c(-c4ccncc4)nnc3s2)cc1	83.7*	0.2	99.0*	2.5	0
CCOCCCNC(=O)CN1C(=O)C(CC)Oc2ccccc21 (stereo not given)	-7.1	1.1	17.6	-7.4	0.8
COc1cc(OC)c(-c2nc3cnccc3n2C)cc1OC	35.3	0.6	75.4*	-1.0	0.2
CC(C)NS(=O)(=O)c1ccc(CCC(=O)Nc2cc(Cl)ccc2Oc2ccccc2)cc1	67.2*	0.3	45.0	0.6	0.6
Cc1ccc2c(c1)nnn2C1CCN(C(=O)c2cccs2)CC1	71.9*	0.3	67.1*	-5.2	0.3
CC(c1ccc(Br)cc1)N1CC23C=CC(O2)C(C(=O)O)C3C1=O (stereo not given)	-19.3	1.2	-5.7	4.3	1.1
O=C(COc1ccc2ccccc2c1Br)Nc1ncn[nH]1	9.4	0.9	56.5*	nt	0.4
O=C(Cn1ccsc1=NC(=O)C(F)(F)F)c1ccccc1	35.1	0.6	56.8*	-4.5	0.4
O=C(CNC(=O)c1ccccc1C(=O)O)c1ccccc1	21.6	0.8	12.4	0.8	0.9
O=C(NCC1CCCO1)c1ccc(Cl)c(F)c1F (stereo not given)	2.7	1	26.4	-3.7	0.7
